Experimental data as given in PubChem BioAssay.
This is one part of the list. Values without a mark were called inactive. The source made the active and inactive calls.

Columns and labels:
[1] = target: Inward rectifier potassium channel 2 (Mus musculus) (UniProt P35561); test: inhibition of Kir2.1 inward rectifier potassium flux – cell-based, FluxOR thallium flux, duplicate, confirmation (AID 2032;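 active = Primary-screen hit whose thallium flux fell at least 3 control SD below untreated wells in both duplicates, with normal baseline fluorescence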); settings: Kir2.1-expressing cells, FluxOR thallium flux fluorescence, at 10 µM; hits give low values
Sequence of Inward rectifier potassium channel 2 (Mus musculus) (P35561 whole entry, looked up): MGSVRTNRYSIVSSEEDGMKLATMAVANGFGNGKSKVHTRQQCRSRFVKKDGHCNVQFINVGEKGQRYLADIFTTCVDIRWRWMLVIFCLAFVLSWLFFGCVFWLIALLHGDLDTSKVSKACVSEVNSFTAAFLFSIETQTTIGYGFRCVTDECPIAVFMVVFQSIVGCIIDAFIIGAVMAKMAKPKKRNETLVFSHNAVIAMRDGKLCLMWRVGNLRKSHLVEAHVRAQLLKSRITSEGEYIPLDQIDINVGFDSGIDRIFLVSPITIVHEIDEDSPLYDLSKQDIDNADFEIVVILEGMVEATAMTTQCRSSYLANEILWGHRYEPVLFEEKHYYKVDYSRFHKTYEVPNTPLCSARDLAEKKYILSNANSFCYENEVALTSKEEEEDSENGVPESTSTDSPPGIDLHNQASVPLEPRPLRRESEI

[2] = parental HEK293 cell activity, no Kir2.1 – FluxOR thallium flux, duplicate, single concentration, counter-screen for Kir2.1 inhibitor project, confirmation (AID 2105;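 active = dye signal at least 3 control SD above or below untreated wells in both duplicates, raw fluorescence within 3, either direction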); settings: parental HEK293 cells, FluxOR thallium flux fluorescence, at 10 µM; 0% = unstimulated blank wells
[3] = target: Voltage-gated inwardly rectifying potassium channel KCNH2 (Homo sapiens) (UniProt Q12809); test: hERG block by Kir2.1 inhibitor candidates – cell-based, thallium flux, counter-screen for Kir2.1 inhibitor project (AID 2236); settings: hERG-expressing cells, at 10 µM; hits give high values;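 note: host cells are CHO cells stably expressing hERG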
Sequence of Voltage-gated inwardly rectifying potassium channel KCNH2 (Homo sapiens) (Q12809 whole entry, looked up): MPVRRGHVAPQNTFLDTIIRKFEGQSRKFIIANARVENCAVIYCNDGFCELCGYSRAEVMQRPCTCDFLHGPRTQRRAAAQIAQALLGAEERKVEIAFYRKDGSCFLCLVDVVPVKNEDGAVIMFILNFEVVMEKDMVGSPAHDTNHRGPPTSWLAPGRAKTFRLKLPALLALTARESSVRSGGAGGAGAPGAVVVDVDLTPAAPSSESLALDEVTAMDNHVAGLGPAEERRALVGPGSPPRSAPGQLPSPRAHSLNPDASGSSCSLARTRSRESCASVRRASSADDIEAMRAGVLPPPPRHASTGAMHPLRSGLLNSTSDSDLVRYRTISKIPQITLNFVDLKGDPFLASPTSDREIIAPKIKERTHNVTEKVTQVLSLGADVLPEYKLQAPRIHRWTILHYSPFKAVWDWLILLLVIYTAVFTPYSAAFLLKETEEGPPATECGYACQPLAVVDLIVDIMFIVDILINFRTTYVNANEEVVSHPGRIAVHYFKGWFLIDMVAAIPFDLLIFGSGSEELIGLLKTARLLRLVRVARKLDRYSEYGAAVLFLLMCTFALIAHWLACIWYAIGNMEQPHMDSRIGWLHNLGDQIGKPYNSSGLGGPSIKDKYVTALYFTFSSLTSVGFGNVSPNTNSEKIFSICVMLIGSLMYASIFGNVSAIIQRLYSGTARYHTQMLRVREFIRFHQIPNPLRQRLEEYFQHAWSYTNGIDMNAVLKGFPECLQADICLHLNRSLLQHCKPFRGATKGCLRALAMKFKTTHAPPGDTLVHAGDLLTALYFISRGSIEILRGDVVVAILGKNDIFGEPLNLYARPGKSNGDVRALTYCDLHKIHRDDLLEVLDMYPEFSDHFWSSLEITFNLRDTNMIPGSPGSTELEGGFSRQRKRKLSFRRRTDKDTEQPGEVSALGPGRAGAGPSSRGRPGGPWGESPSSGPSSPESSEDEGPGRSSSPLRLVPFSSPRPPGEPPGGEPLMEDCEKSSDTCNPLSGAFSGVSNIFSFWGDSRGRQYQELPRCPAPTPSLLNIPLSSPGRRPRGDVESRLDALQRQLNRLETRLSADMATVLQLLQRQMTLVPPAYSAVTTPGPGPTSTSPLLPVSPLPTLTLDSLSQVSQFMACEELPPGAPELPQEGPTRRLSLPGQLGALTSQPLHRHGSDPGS

[4] = target: Potassium channel subfamily K member 9 (Homo sapiens) (UniProt Q9NPC2); test: human KCNK9 potassium channel blockers – cell-based, selectivity assay for Kir2.1 inhibitor project (AID 2329); settings: KCNK9-expressing cells, ion flux inhibition, at 10 µM; hits give high values
[5] = target: Inward rectifier potassium channel 2 (Mus musculus) (UniProt P35561); test: Kir2.1 potassium current inhibition – cell-based, secondary, automated electrophysiology, Kir2.1 inhibitor project (AID 463252); settings: Kir2.1 cells, automated patch-clamp current inhibition, at 25 µM; hits give high values
[6] = nonspecific voltage dye response without TRPC6 – cell-based, parental HEK293, counter-screen for TRPC6 modulator project, confirmation (AID 488924;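 active = membrane potential signal moves up or down beyond 5 SD from buffer-only wells, on both duplicate plates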); settings: parental HEK293, membrane potential dye fluorescence; at 10 µM
[7] = membrane potential response modulators in host HEK293 cells – cell-based, second counter-screen, parental HEK293, membrane potential dye, counter-screen for TRPC6 modulator project, confirmation (AID 488926;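 active = membrane potential signal drops by more than 5 SD from the mean control signal, in both duplicate plates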); settings: parental HEK293, membrane potential dye fluorescence; at 10 µM; after compound, maximal acetylcholine stimulation
[8] = tested on: Transient receptor potential cation channel subfamily C member 4 (mouse); test: off-target membrane potential effects via mouse TRPC4 – cell-based, HEK293 TRPC4/mu-opioid, membrane potential dye, selectivity assay for TRPC6 modulator project, confirmation (AID 488927;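 active = membrane potential signal moved up or down beyond 5 SD of buffer control wells, in both duplicate plates, actives on both sides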;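 note: plate controls were assay buffer wells for no effect and DAMGO maximal-effect wells for full effect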); settings: membrane potential fluorescence, at 10 µM
[9] = tested on: TRPC4 (transient receptor potential cation channel C4), mouse; test: DAMGO-evoked mouse TRPC4 response blockade – cell-based, second screen, HEK293 TRPC4/mu-opioid, membrane potential dye, selectivity assay for TRPC6 modulator project, confirmation (AID 488928;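 active = drop in membrane potential signal beyond 5 SD of the control wells in both duplicate plates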;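 note: TRPC4 counter screen for TRPC6 hits run under conditions tuned for TRPC6 not TRPC4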); settings: membrane potential dye fluorescence, at 10 µM, stimulated with maximal-effect DAMGO; hits give high values
[10] = target: Short transient receptor potential channel 6 (Mus musculus) (UniProt Q61143); test: blockers of TRPC6 cation channel activity – HEK293 cells, membrane potential dye, duplicate, confirmation (AID 488960;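 active = fluorescence ratio falls more than 5 SD below the full-stimulation control mean, in both duplicate runs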;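 for inhibition: integrated fluorescence ratio of peak minus minimum over baseline after agonist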); settings: ACh-evoked depolarization, at 10 µM; hits give high values
Sequence of Short transient receptor potential channel 6 (Mus musculus) (Q61143 whole entry, looked up): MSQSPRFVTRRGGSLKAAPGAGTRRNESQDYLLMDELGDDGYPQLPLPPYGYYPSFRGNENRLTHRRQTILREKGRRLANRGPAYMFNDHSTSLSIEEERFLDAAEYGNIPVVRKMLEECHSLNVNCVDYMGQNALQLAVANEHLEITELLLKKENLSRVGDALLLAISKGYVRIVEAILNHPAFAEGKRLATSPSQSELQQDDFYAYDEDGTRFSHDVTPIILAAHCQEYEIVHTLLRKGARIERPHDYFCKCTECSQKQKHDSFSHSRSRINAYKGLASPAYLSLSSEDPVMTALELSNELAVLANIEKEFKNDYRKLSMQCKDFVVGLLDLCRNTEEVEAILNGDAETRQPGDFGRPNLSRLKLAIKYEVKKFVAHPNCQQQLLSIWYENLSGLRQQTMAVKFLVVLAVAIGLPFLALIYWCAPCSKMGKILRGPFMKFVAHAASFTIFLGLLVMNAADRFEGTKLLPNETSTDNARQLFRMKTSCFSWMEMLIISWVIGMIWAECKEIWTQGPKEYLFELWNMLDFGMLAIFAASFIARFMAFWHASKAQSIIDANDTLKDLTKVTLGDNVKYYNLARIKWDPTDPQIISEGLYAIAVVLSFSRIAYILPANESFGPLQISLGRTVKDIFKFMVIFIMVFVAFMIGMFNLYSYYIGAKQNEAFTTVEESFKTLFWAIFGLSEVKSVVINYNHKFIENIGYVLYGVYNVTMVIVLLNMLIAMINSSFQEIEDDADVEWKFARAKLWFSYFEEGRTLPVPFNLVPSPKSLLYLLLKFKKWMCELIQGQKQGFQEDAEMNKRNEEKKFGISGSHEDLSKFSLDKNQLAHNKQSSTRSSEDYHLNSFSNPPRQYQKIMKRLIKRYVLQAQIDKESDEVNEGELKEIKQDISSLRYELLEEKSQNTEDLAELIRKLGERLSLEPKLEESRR

[11] = parental CHO-K1 cell activation, no KCNQ2 – FluxOR thallium flux, duplicate, counter-screen for KCNQ2 potentiator project, confirmation (AID 2282;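 active = signal rise of at least 3 SD above the untreated control mean, in both duplicate wells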;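 note: counter screen of KCNQ2 potentiator hits so any rise reflects channel-independent effects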); settings: parental CHO-K1 cells, FluxOR thallium flux fluorescence; at 10 µM; hits give high values; zero = vehicle mean+3SD, 100% = vehicle-minus-blank window
[12] = target: Potassium voltage-gated channel subfamily KQT member 1 (Homo sapiens) (UniProt P51787); test: KCNQ1 activation in stable CHO cells – cell-based, FluxOR thallium flux, selectivity assay for KCNQ2 potentiator project, confirmation (AID 2283;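 active = fluorescence ratio rise of at least 3 SD of vehicle wells above their mean, in both replicate wells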;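 note: 0% = vehicle mean plus 3 SD and 100% = vehicle minus unstimulated blank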); settings: FluxOR thallium flux fluorescence, at 10 µM, hits give high values, beyond 3SD, as % of vehicle-control signal
Sequence of Potassium voltage-gated channel subfamily KQT member 1 (Homo sapiens) (P51787 whole entry, looked up): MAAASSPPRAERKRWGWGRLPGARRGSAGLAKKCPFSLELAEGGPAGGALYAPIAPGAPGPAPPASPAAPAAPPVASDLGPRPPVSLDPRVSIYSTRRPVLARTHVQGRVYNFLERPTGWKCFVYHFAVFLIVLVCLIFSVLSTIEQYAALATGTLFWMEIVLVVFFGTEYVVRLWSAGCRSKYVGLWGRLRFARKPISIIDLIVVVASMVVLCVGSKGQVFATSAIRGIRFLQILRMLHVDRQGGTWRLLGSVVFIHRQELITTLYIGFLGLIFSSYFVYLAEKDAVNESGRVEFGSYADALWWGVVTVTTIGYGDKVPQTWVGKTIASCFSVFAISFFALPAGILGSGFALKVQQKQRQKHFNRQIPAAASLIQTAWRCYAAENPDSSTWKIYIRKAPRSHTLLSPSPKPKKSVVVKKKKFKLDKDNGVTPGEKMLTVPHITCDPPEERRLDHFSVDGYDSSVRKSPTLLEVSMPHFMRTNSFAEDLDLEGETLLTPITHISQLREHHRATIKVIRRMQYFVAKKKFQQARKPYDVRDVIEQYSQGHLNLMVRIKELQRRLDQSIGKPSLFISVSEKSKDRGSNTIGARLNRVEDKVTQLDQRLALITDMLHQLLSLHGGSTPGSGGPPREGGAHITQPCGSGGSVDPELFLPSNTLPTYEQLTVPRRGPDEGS

[13] = target: Potassium voltage-gated channel subfamily KQT member 2 (Rattus norvegicus) (UniProt O88943); test: KCNQ2 potassium channel activity enhancers – cell-based, CHO, FluxOR thallium flux, duplicate, confirmation (AID 2287;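 active = fluorescence ratio rising 3 SD or more over the vehicle control mean in both replicates, plus primary screen hit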;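 note: peak minus minimum thallium fluorescence divided by baseline after K/Tl stimulus; 0% = vehicle mean plus 3 SD and 100% = vehicle minus unstimulated blank difference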); settings: CHO-KCNQ2 cells, FluxOR thallium flux fluorescence; at 10 µM; hits give high values
[14] = target: Inward rectifier potassium channel 2 (Mus musculus) (UniProt P35561); test: PubChem AID 2345; settings: HEK293 Kir2.1, FluxOR thallium flux fluorescence; at 10 µM; hits give high values;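 note: 0% = vehicle mean plus 3 SD and 100% = vehicle minus no-stimulus blank window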
[15] = target: Potassium voltage-gated channel subfamily KQT member 2 (Rattus norvegicus) (UniProt O88943); test: W236L mutant KCNQ2 current enhancers – cell-based, rat KCNQ2 W236L, CHO, automated patch clamp, mechanism study for KCNQ2 potentiator project (AID 2558;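 active = current increase at least 3 SD of the untreated controls above them in both duplicate recordings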); settings: at 25 µM
[16] = target: Short transient receptor potential channel 6 (Mus musculus) (UniProt Q61143); test: mouse TRPC6 channel activators, confirmation, HEK293 cells, membrane potential dye, duplicate (AID 488961;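 active = ratio signal rise beyond 5 SD above unstimulated control wells' mean, seen in both duplicate runs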;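 for activation: plate controls were buffer EC0 wells for no effect and acetylcholine ECmax response for full effect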); settings: HEK293-TRPC6 membrane potential dye fluorescence, FDSS, at 10 µM; hits give high values
[17] = target: Short transient receptor potential channel 4 (Mus musculus) (UniProt Q9QUQ5); test: DAMGO-gated TRPC4 membrane potential modulation – cell-based, second specificity screen, HEK293 TRPC4/mu-opioid, selectivity assay for TRPC6 inhibitor project, confirmation (AID 2776;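 active = compounds whose fluorescence signal differed from control wells by over 3 SD, either direction, in both duplicate plates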); settings: HEK293 TRPC4/MOR, membrane potential dye fluorescence, at 10 µM, channel activated by saturating DAMGO dose; hits give high values
Sequence of Short transient receptor potential channel 4 (Mus musculus) (Q9QUQ5 whole entry, looked up): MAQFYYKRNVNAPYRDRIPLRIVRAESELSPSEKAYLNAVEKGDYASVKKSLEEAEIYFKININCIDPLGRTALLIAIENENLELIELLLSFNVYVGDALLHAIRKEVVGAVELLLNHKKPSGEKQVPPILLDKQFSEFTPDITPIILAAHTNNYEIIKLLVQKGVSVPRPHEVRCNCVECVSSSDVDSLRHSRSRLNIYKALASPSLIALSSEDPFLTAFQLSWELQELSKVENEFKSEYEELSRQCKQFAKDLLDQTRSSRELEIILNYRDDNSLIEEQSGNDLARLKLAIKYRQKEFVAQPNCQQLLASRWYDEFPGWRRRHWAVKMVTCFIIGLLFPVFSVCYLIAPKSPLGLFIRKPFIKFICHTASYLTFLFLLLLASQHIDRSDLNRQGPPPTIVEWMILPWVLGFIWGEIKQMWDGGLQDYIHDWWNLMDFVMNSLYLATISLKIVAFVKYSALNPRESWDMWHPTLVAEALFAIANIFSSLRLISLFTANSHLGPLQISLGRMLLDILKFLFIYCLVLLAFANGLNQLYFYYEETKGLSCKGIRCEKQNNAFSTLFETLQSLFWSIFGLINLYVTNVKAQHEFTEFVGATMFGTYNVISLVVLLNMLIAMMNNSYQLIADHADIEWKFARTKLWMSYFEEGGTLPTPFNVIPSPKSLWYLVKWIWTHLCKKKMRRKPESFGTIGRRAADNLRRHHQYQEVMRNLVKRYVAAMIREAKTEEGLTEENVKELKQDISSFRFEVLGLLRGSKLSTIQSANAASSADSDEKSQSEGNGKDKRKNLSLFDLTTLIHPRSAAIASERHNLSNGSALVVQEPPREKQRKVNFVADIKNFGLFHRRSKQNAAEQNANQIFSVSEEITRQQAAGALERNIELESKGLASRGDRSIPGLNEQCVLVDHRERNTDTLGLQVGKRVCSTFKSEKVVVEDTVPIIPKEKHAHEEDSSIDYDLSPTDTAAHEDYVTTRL

[18] = tested on: transient receptor potential cation channel C4 (TRPC4), mouse; test: membrane potential change in TRPC4 cells – cell-based, HEK293 TRPC4/mu-opioid, membrane potential dye, selectivity assay for TRPC6 inhibitor project, confirmation (AID 2777;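 active = rise or fall in signal beyond 3 SD of buffer-only wells in both replicate plates, either sign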;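 note: integrated kinetic ratio of fluorescence range over baseline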); settings: membrane potential fluorescence, at 10 µM
[19] = parental HEK293 depolarization signal interference – cell-based, second counter screen, counter-screen for TRPC6 inhibitor project, confirmation (AID 2779;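 active = membrane potential signal moving either way by over 3 SD of the maximum-effect control, in both duplicate plates, meaning non-specific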); settings: parental HEK293 membrane potential dye fluorescence; at 10 µM; maximal acetylcholine challenge after compound addition
[20] = nonspecific voltage dye signal in HEK293 – cell-based, parental HEK293, counter-screen for TRPC6 inhibitor project, confirmation (AID 2780;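 active = membrane potential signal shifting up or down by more than 3 SD of buffer-only wells, on both duplicate plates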;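 for membrane potential signal change: plate controls were buffer EC0 wells for no effect and acetylcholine ECmax wells for full effect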); settings: parental HEK293 membrane potential dye fluorescence; at 10 µM
[21] = target: Potassium voltage-gated channel subfamily KQT member 1 (Homo sapiens) (UniProt P51787); test: blockers of human KCNQ1 channel – cell-based, Tl flux, duplicate, confirmation (AID 588353;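 active = primary screen active, with duplicate mean exceeding buffer control mean plus 3 SD of buffer wells, cut at about 28% in these data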;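 note: 0% = buffer control ratio and 100% = XE991 inhibitor control ratio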); settings: KCNQ1 cell line, FluxOR thallium flux fluorescence; at 10 µM; hits give high values
[22] = nonspecific activity in CHO-K1 cells without KCNQ1 – parental CHO cells, Tl flux, counter-screen for KCNQ1 inhibitor project (AID 588366;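 active = mean of duplicate thallium-flux fluorescence ratios in parental host cells more than 5 SD below the buffer control mean, cut at about 0.38 in these data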;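 note: ratio is peak minus minimum fluorescence divided by baseline fluorescence; actives read low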); settings: parental CHO-K1, FluxOR thallium flux fluorescence ratio; at 10 µM; hits give low values; zero means no signal rise above baseline
[23] = target: Potassium voltage-gated channel subfamily KQT member 2 (Rattus norvegicus) (UniProt O88943); test: block of rat KCNQ2 potassium channel – cell-based, selectivity assay for KCNQ1 inhibitor project (AID 651746;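 active = mean percent inhibition of the KCNQ2 thallium signal more than 5 SD above the buffer-only control wells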;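 note: 0% = buffer control wells and 100% = XE-991 inhibitor control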); settings: KCNQ2 cells, FluxOR thallium flux fluorescence, at 10 µM; hits give high values
[24] = target: Potassium voltage-gated channel subfamily E member 1 (Homo sapiens) + Potassium voltage-gated channel subfamily KQT member 1 (Homo sapiens) (UniProt P15382+P51787); test: block of human IKs channel complex – CHO-K1 cells, thallium flux, FluxOR, selectivity assay for KCNQ1 inhibitor project (AID 652147;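 active = mean percent inhibition of duplicate wells above the buffer-only control mean plus 3 SD of those controls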); settings: KCNQ1/KCNE1 cells, FluxOR thallium flux fluorescence; at 10 µM
Sequence of Potassium voltage-gated channel subfamily E member 1 (Homo sapiens) + Potassium voltage-gated channel subfamily KQT member 1 (Homo sapiens) (P51787 whole entry, looked up): as the sequence (P51787 whole entry, looked up) above

For `CC12CN(Cc3ccccc3)CC(C)(CN(Cc3ccccc3)C1)C2=NO`, the Tl flux remaining, % of negative control (hits give low values) [1] was 54.5% (active) and the outcome [2] was “inactive”.
For `S=C(Nc1ccc(Br)cc1)NC1CCN(Cc2ccccc2)CC1`, the Tl flux remaining, % of negative control (hits give low values) [1] was 48% (active), the outcome [2] was “inactive” and the inhibition [3] was 49% (active). For the same compound, the outcome [4] was “inactive” and the inhibition [5] was 4.2% (active).
With `Cc1ccc(Nc2c3c(nc4ccccc24)CCC3)cc1` the Tl flux remaining, % of negative control (hits give low values) [1] was 16% (active), the outcome [2] was “inactive” and the inhibition [3] was 61% (active). The outcome [4] was “inactive” and the inhibition [5] was 83.9% (active).
For `Cc1nnc(SCc2ccc(C(=O)c3ccc(Cl)cc3)o2)n1-c1ccccc1`, the Tl flux remaining, % of negative control (hits give low values) [1] was 66% (active), the outcome [2] was “inactive” and the outcome [3] was “inactive”. The outcome [4] was “inactive”, the inhibition [5] was 19% (active) and the membrane potential signal change [6] was 116% (active). For the same compound, the outcome [7] was “inactive”, the percent change from control (negative = decrease, positive = increase) [8] was 23.5% (active) and the outcome [9] was “inactive”. For the same compound, the inhibition [10] was 62% (active).
With `O=C(Cc1c[nH]c2ccccc12)OCCOC(=O)Cc1c[nH]c2ccccc12` the Tl flux remaining, % of negative control (hits give low values) [1] was 48.5% (active) and the outcome [2] was “inactive”.
For `CN(c1ccccc1)S(=O)(=O)c1ccc(Cl)c(C(=O)OCC(=O)NCc2ccco2)c1`, the outcome [1] was “inactive”, the outcome [2] was “inactive” and the activity increase over 3SD of controls [11] was -5.5%. The activation over 3SD threshold [12] was -28.3%, the potentiation, less the hit threshold [13] was -1.3% and the activity over 3SD threshold [14] was -38.2%.
For `CCCc1nc2sc3c(c2c(=O)n1NC(=O)CCCl)CCCC3`, the outcome [1] was “inactive”, the outcome [2] was “inactive” and the activity increase over 3SD of controls [11] was -7%. For the same compound, the activation over 3SD threshold [12] was 28.9% (active), the potentiation, less the hit threshold [13] was 69.9% (active) and the activity over 3SD threshold [14] was -17.7%. The outcome [15] was “inactive”.
In the case of `Cc1cc(C)nc(SCc2nnc(SCC(=O)OC3CCCCC3)o2)n1`, the Tl flux remaining, % of negative control (hits give low values) [1] is reported as 28% (active), the outcome [2] is reported as “inactive” and the outcome [3] is reported as “inactive”. For the same compound, the outcome [4] was “inactive” and the inhibition [5] was 82.2% (active).
For `CCCCNC(=O)Nc1c(C)cc(SC#N)cc1C`, the outcome [1] was “inactive”, the outcome [2] was “inactive” and the activity increase over 3SD of controls [11] was 5.5% (active). For the same compound, the activation over 3SD threshold [12] was 75.2% (active), the potentiation, less the hit threshold [13] was 19.5% (active) and the activity over 3SD threshold [14] was -33.2%. The outcome [15] was “inactive”.
For `CCCc1cc(=O)[nH]c(SCC(=O)c2cc(C)n(CCC)c2C)n1`, the Tl flux remaining, % of negative control (hits give low values) [1] was 60% (active), the outcome [2] was “inactive” and the outcome [3] was “inactive”. The outcome [4] was “inactive” and the inhibition [5] was 30.9% (active).
In the case of `CCOC(=O)NC(C(F)(F)F)(C(F)(F)F)P(=O)(c1ccccc1)c1ccccc1`, the outcome [1] is reported as “inactive”, the outcome [2] is reported as “inactive” and the activity increase over 3SD of controls [11] is reported as -3.2%. The activation over 3SD threshold [12] was -13.6%, the potentiation, less the hit threshold [13] was -18.1% and the activity over 3SD threshold [14] was -34.2%.
In the case of `CN1CCN(CCCCOc2ccccc2-c2ccccc2)CC1`, the Tl flux remaining, % of negative control (hits give low values) [1] is reported as 48.5% (active), the outcome [2] is reported as “inactive” and the outcome [3] is reported as “inactive”. The outcome [4] was “inactive” and the inhibition [5] was 27.4% (active).
In the case of `O=C(Nc1ccc(Oc2ccccc2)cc1)c1ccco1`, the outcome [1] is reported as “inactive”, the outcome [2] is reported as “inactive” and the activity increase over 3SD of controls [11] is reported as -13.5%. The activation over 3SD threshold [12] was 26% (active), the potentiation, less the hit threshold [13] was 37.7% (active) and the activity over 3SD threshold [14] was -25.3%. The current increase over 3SD of negative controls (%), hits give high values [15] was 9.43% (active).
In the case of `CC(NCc1ccccc1OC1CCCC1)c1ccccc1` (stereo not given), the Tl flux remaining, % of negative control (hits give low values) [1] is reported as 23.5% (active), the outcome [2] is reported as “inactive” and the outcome [3] is reported as “inactive”. The outcome [4] was “inactive”, the inhibition [5] was 23.4% (active) and the membrane potential signal change [6] was 416% (active). For the same compound, the outcome [7] was “inactive”, the percent change from control (negative = decrease, positive = increase) [8] was 114% (active) and the inhibition [9] was 79.5% (active). The inhibition [10] was 83% (active) and the activation [16] was 122% (active).
For `C=CCc1cc(S(=O)(=O)c2ccc(O)c(CC=C)c2)ccc1O`, the Tl flux remaining, % of negative control (hits give low values) [1] was 40.5% (active), the outcome [2] was “inactive” and the outcome [3] was “inactive”. The inhibition [4] was 79% (active) and the outcome [5] was “inactive”.
With `O=C(CCCN1CCc2[nH]c3ccc(F)cc3c2C1)c1ccc(F)cc1` the Tl flux remaining, % of negative control (hits give low values) [1] was 46% (active), the outcome [2] was “inactive” and the inhibition [3] was 69% (active). The outcome [4] was “inactive” and the inhibition [5] was 5.5% (active).
With `COc1cccc(NC(=O)C2C(c3ccccc3)C2(Cl)Cl)c1` (stereo not given) the outcome [1] was “inactive”, the outcome [2] was “inactive” and the activity increase over 3SD of controls [11] was -15.2%. For the same compound, the activation over 3SD threshold [12] was 4.2% (active), the potentiation, less the hit threshold [13] was 7% (active) and the activity over 3SD threshold [14] was -29.8%. For the same compound, the outcome [15] was “inactive”.
For `N=c1c2c(-c3ccccc3)c(-c3ccccc3)n(Cc3ccccc3)c2ncn1CCCO`, the Tl flux remaining, % of negative control (hits give low values) [1] was 37% (active), the outcome [2] was “inactive” and the outcome [17] was “inactive”. For the same compound, the outcome [18] was “inactive”, the outcome [19] was “inactive” and the outcome [20] was “inactive”. The outcome [10] was “inactive” and the outcome [16] was “inactive”.
In the case of `Cc1ccc2nc(C)c3c(c2c1)N(c1ccccc1)CC3`, the Tl flux remaining, % of negative control (hits give low values) [1] is reported as 27.5% (active), the outcome [2] is reported as “inactive” and the inhibition [17] is reported as 32% (active). The outcome [18] was “inactive”, the outcome [19] was “inactive” and the membrane potential signal change [20] was -212% (active). For the same compound, the outcome [10] was “inactive”, the outcome [16] was “inactive” and the inhibition [21] was 46% (active). The fluorescence ratio (Tl flux) [22] was 0.419, the inhibition [23] was 83.7% (active) and the outcome [24] was “inactive”.
